MsrA act = bovine MsrA enzyme activators, primary screen, biochemical, absorbance, HTS; activation, % at 10.6 µM; purified bovine MsrA, absorbance read-out; hit rate 0.3% among 360,000; Methionine sulfoxide reductase A (Bos taurus); in the data active = activation above about 7.5%;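 also: 0% = vehicle and 100% = reference activator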
KLK7 zymogen act = proKLK7 zymogen activators, primary screen, biochemical, fluorescence intensity | purified proKLK7, EDANS-DABCYL substrate fluorescence; 100% is mature enzyme control, 0% vehicle | activation, % at 7 µM | Kallikrein-7 (Homo sapiens), P49862 | hit rate 0.9% among 370,000;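 active = activation above the mean of all tested compounds plus 3 SD, computed per campaign excluding outliers beyond control limits, cut at about 13% in these data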
Target sequence (P49862 whole entry, looked up): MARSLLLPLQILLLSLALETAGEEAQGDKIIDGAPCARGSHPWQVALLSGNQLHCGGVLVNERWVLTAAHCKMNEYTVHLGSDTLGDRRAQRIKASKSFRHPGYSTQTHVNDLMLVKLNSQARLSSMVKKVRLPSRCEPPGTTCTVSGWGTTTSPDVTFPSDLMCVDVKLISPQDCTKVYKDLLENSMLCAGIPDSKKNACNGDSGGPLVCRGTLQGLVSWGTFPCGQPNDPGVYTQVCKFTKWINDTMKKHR
MsrA inhibitor = bovine MsrA enzyme inhibitors, primary screen, biochemical, absorbance, HTS; purified bovine MsrA, absorbance read-out; inhibition, % at 15.5 µM; hit rate 0.75% among 360,000; AID 651718, 2012;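 also: 0% = vehicle wells with enzyme and 100% = reference inhibitor wells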
SMARCA2 activ = SMARCA2 (BRM) function activators, primary screen, cell-based, luminescence, high throughput. MG213 cells, MMTV-luciferase reporter, dexamethasone, overnight. activation, % at 9.1 µM. AID 652017, 2013. hit rate 1% among 370,000; in the data active = activation above about 7.8%;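 also: 0% = vehicle wells and 100% = reference activator wells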
MsrA conf = bovine MsrA inhibitors, retest, confirmation, biochemical, absorbance, HTS; shares compounds with MsrA inhibitor; purified bovine MsrA, absorbance read-out; inhibition, % at 15.5 µM; hit rate 41% among 2,300;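 also: coupled to thioredoxin reductase with NADPH and selenocystamine and DMSO as substrate; 0% = vehicle only and 100% = full effect of reference inhibitor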
An asterisk follows results filed as active; . = not tested or not shown. Compounds with a hit are over-represented: about 2.8% of the library has one in this group of screens. Rule as the data show it, unless noted: active = inhibition above about 4.5%; inactive = the rest.

SMILES | MsrA act | KLK7 zymogen act | MsrA inhibitor | SMARCA2 activ | MsrA conf
COc1ccc(-c2cc(C(F)F)nc(-n3nc(C)cc3C)n2)cc1 | -3 | -2 | 15* | 1 | 16*
N#Cc1cc(NC2CCCC2)c([N+](=O)[O-])cc1C#N | -2 | 0 | 43* | -3 | -1
CC1(C)CC(=O)c2sc(NC(=O)CN3CCCCC3)nc2C1 | 1 | -1 | 5.2* | 0 | 3
CCNc1nc(Cl)nc(NCc2ccccc2)n1 | -2 | 1 | -1 | 0 | .
O=C(Cn1nc2ccccc2n1)N/N=C/c1cc([N+](=O)[O-])ccc1O | -4 | 0 | 4.7* | -1 | 4
CN(C)c1ccc(NC2=C(Cl)C(=O)c3ccccc3C2=O)cc1 | -1 | 1 | 8.2* | -8 | 3
CCCCN(CCCC)CCn1cnc2c([nH]c3ccc(OC)cc32)c1=O | 0 | 7 | 1 | 2 | .
NS(=O)(=O)c1cc(C(=O)OCC(=O)Nc2ccccc2[N+](=O)[O-])ccc1Cl | -5 | 0 | 12* | -3 | 6.0*
CC(C)c1cc(C(C)C)c(S(=O)(=O)N2CCC(c3cn4ccccc4n3)CC2)c(C(C)C)c1 | . | 1 | . | -1 | .
O=C1N=C(N2CCCCC2)S/C1=C\c1ccc(Cl)cc1 | -3 | 0 | 1 | -1 | .
COc1cc(Cl)c(CNC[C@H]2O[C@@H](n3cnc4c(=O)[nH]c(N)nc43)[C@H](O)[C@@H]2O)c(Cl)c1O | 0 | -1 | -1 | -2 | .
CCCCCc1c(-c2cccc(OC)c2)ncn1CCc1ccccc1OC | -2 | 1 | 21* | -2 | 18*
CN(C)NC1=CC(=[N+]2CCCC2)CC(C)(C)C1 | -5 | 0 | 1 | 0 | .
Nc1sc(Cc2ccccc2)cc1C(=O)NC1CCCCC1 | . | 0 | 2 | -4 | .
CCc1nc(N)c(C#N)c(-c2cccnc2)c1C | -1 | 0 | 4.7* | -4 | 1
CC1(C(=O)Nc2cccc(Oc3ccccc3)c2)CCN1C1Cc2ccccc2C1 (configuration not stated) | 1 | 0 | 0 | -2 | .
O=C(COC(=O)c1cc(-c2ccccc2)nc2ccccc12)NC1CC1 | -8 | -4 | 2 | -1 | .
CCCCCC(=O)NC1CCCCN(Cc2ccccc2C)C1=O (configuration not stated) | . | 0 | . | -1 | .
NC(=O)c1ccc(-c2noc(-c3ccccc3F)n2)cc1 | -2 | 0 | 1 | 6 | .
O=C(NCCN1CCOCC1)c1ccc(=O)oc1 | -6 | 1 | 5.4* | 0 | 4
O=[N+]([O-])c1ccc(Sc2nnnn2-c2ccccc2)nc1 | . | 1 | 4.8* | 0 | 2
C=Cc1ccc(CC2(C)C(=O)Nc3ccc(-c4cccnc4)cc32)cc1 (configuration not stated) | -3 | 0 | 13* | -5 | 6.3*
COc1ccc(/C=N/NC(=O)c2c(C)nc3ccc(Cl)cn23)cc1OC | -1 | -1 | 6.2* | 0 | 5.3*
CCn1cc(C(=O)N2CCN(c3ccc(C(C)=O)cc3)CC2)c2cc(OC)c(OC)cc2c1=O | -17 | 0 | 6.5* | -3 | 4
O=C(c1ccccc1Br)N1CCN(c2ccccc2)CC1 | -3 | 0 | 0 | -2 | .
SMILES | MsrA act | KLK7 zymogen act | MsrA inhibitor | SMARCA2 activ | MsrA conf
O=C1CC[C@@H](C(=O)N2CSC[C@@H]2C(=O)Nc2cccc(C(F)(F)F)c2)N1 | -2 | 0 | 0 | -1 | .
Cc1ccc(OCc2nnc(SCC(=O)Nc3ccc(OCc4ccccc4)cc3)n2-c2ccc(Cl)cc2)cc1 | . | 0 | . | -6 | .
C/C(=C\C=C\c1ccccc1)C(=O)c1c(C)cc(C)[nH]c1=O | -8 | 0 | 7.4* | -2 | 5.9*
C=CCn1c(-c2ccccc2)nc(=S)c2c1CC(C)(C)OC2 | -4 | 1 | 5.1* | -5 | 4
CS(=O)(=O)Nc1ccc(C2=NN(C(=O)c3ccccc3)C(c3cccs3)C2)cc1 (configuration not stated) | -11 | -1 | 4.8* | -2 | 1
CCOC(=O)C1=CCN(S(=O)(=O)c2ccccc2F)C1c1ccc(F)cc1 (configuration not stated) | -1 | 1 | 0 | -2 | .
CCN(CC)c1ccc(C=Nc2ccc(N(C)C)cc2)c(O)c1 | -12 | -7 | 5.9* | -2 | 2
COc1cccc2cc(-c3cc(=O)oc4ccc(O)cc34)oc12 | 0 | 0 | 17* | -1 | 13*
CC1CC(C)CN(CCCNC(=O)c2cn(C)c3ccc(S(=O)(=O)N4CCCC4)cc3c2=O)C1 (configuration not stated) | -9 | 0 | 1 | -2 | .
CCC(C)c1ccccc1NC(=O)COC(=O)C1=NN(c2ccccc2)C(=O)CC1 (configuration not stated) | -4 | 0 | 39* | -2 | 30*
c1ccc2c(c1)nc(-c1ccncc1)n1nnnc21 | -7 | 0 | 13* | 2 | 12*
O=C(N[C@H](C(=O)N1CCC[C@H]1C(=O)NC1CCCC1)c1ccccc1)c1ccccc1 | . | 1 | 0 | 4 | .
COc1ccc(/C=N/NC(=O)c2c(C)n(C)c3ccc(OC)cc23)c(OC)c1 | -5 | 0 | 4.9* | 2 | 4
Cc1ccc2nc(N3CCN(C(=O)CCCC(=O)O)CC3)nc(-c3ccccc3)c2c1 | -2 | 3 | 1 | -2 | .
O=C(Nc1cccc(Cl)c1)N1CCN(Cc2ccccc2)CC1 | -1 | -1 | 1 | 2 | .
c1ccc(-n2nnnc2-n2nnc3ccccc32)cc1 | -4 | 0 | 23* | 1 | 22*
O=C(Nc1c(-c2ccc(F)cc2)nc2ccccn12)c1ccc(F)cc1 | 1 | 0 | -2 | -2 | .
CC(C)C(=O)OCCCN1CCC2(CCC(c3ccccc3)CC2)C1=O (configuration not stated) | . | 0 | . | -3 | .
CCOc1ccc(/C=C/C2=NNC(=O)CC2)cc1 | -5 | 0 | 6.7* | -1 | 3
O=C(N/N=C/c1cc(Cl)ccc1O)c1ccccc1Br | -12 | -8 | 0 | 1 | .
Cc1cc(C)c2c3c(sc2n1)C(c1cccc(F)c1)C(C#N)=C(N)O3 (configuration not stated) | -3 | -5 | 10* | -3 | 4
CCCCCCCCN1C(=O)[C@H](CC(=O)NCc2cccc(C(F)(F)F)c2)C[C@@]2(C(=O)OC)CCCCC=C12 | 0 | -1 | 0 | -5 | .
O=c1oc2ccc([N+](=O)[O-])cc2c(N2CCOCC2)c1[N+](=O)[O-] | . | 0 | 5.1* | -3 | 1
C=C1CCCC2OC(CC3=CC4/C(C)=C/CC(C)CC(/C=C(\C)C(O)C5CC(O)C(O)C(CCC(O)/C=C/C(C)=C/CCC6=NCCC(C3)C64C)O5)OC(=O)CC3OC(C(O)C1)C(O)C3O)CC(O)C2O (configuration not stated) | 3 | 0 | 0 | 1 | .
Cc1ccc(NC(=O)c2ccco2)cc1C | -2 | 0 | 0 | 1 | .
O=C(/C=C/c1ccccc1)NNC1=NS(=O)(=O)c2ccccc21 | -5 | -1 | 4.8* | -3 | 5.5*
CCOc1ccc(NC(=O)CN(C)C(=O)c2ccc(-c3ccc(C(C)=O)cc3)o2)cc1OCC | -3 | 6 | 4.9* | 4 | 3
COc1ccc2nc(C)cc(N/N=C/c3ccc(F)cc3)c2c1 | -7 | -1 | 42* | -5 | 54*
O=c1c(Cl)c(N2CCOCC2)cnn1-c1nc2ccccc2[nH]1 | -4 | 2 | 4.8* | 7 | 3

Assay outcomes deposited in PubChem BioAssay by The Scripps Research Institute Molecular Screening Center.
